Screening data (PubChem)
IL-1B inflam inh: blocks inflammasome-driven IL-1 beta release; THP-1 LPS/ATP IL-1B secretion, AlphaLISA, 16 h; hits give low values; activity change, % at 57.5 µM; hit rate 4.7% among 360,000; AID 743279; in the data active means activity change below about -50%; inconclusive means mostly about -30% to -49%; further: on the % scale 0 is the no-effect control and ±100 the full control effect
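THP-1 cells pretreated 1 hr with compounds (up to 57.5 uM final), then stimulated with LPS (250 ng/mL final) plus ATP (1.25 mM final); secreted IL-1B measured by AlphaLISA after 16 hr, decreased signal indicating inhibition.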
ClpP mod: qHTS Assay for Activators of ClpP; ATP-dependent Clp protease proteolytic subunit (Bacillus subtilis (strain 168)), P80244; purified B. subtilis ClpP, FRET peptide cleavage, 20 min; Potency, µM (doses to about 57.5 µM), inactives show at the top dose activity change, negative = active; hit rate 1.9% among 340,000; active means well fitted falling curve with a large enough effect; inconclusive means small, poorly fitted or top-dose-only effect; inactive means no such curve, though single readings can be large or run the other way; further: potency means the concentration at half of the fitted maximal effect; the source files actives as falling curves though it sought activators and does not explain the sign; nearly all actives have a fitted effect of over 65% in size
Target sequence (P80244 whole entry, looked up): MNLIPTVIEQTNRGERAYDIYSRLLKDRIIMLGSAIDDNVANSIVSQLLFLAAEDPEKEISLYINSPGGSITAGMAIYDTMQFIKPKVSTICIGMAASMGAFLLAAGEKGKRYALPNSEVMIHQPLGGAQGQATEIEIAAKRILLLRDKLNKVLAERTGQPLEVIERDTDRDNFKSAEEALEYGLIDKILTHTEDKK
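FRET quenching reversal measured ClpP activation: 10 microg/mL B. subtilis ClpP at pH 8 with the FRET-FV decapeptide, read at 430 nm after 320 nm excitation. The 20-min minus 0-min signal was scaled between DMSO/no-enzyme wells and ADEP (5.8 microM final).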
D3 ag: activates the human D3 dopamine receptor; P35462; hit rate 0.58% among 410,000; AID 652048; D3R DiscoveRx beta-arrestin cells, luminescence, 90 min; max activation, %; in the data active means max activation above about 30%; further: 0% is about no effect
Target sequence (P35462 whole entry, looked up): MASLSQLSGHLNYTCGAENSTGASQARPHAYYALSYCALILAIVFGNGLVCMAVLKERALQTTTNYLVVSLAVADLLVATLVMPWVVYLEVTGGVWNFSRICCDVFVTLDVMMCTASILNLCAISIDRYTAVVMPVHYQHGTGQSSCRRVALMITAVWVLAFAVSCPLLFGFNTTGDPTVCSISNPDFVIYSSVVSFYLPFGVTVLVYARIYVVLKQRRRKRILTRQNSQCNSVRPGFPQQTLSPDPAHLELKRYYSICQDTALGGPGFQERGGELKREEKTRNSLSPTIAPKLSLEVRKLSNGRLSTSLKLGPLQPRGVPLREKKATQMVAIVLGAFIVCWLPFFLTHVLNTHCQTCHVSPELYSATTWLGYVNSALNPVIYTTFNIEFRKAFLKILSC
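Agonist mode: compounds and dopamine controls were applied to plated cells for 90 min at 37 degrees C after an overnight attachment at 1500 cells/well. Luminescent read-out followed 30 - 60 minutes at room temperature with DiscoveRx detection reagent.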
DT40 TDP1 no CPT: qHTS for Inhibitors of human tyrosyl-DNA phosphodiesterase 1 (TDP1): qHTS in cells in absence of CPT; hit rate 15% among 420,000; DT40 Tdp1-/- hTDP1 cells, no CPT, ATP luminescence, 48 h; Potency, µM (top dose mostly 46.2 µM), for inactives: top-dose activity change, negative = growth inhibition, usual class: inhibitors; further: potency means the concentration at half of the fitted maximal effect; on the % scale 0 is the no-effect control and ±100 the full control effect; nearly all actives have a fitted effect of over 55% in size
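Growth of hTDP1-complemented DT40 Tdp1-knockout cells is measured by ATP luminescence after at least 48 hr compound exposure at 37 °C, with DMSO substituting for the 20 nM CPT used in the parallel screen.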
TDP1 cell CPT: growth inhibition of DT40 Tdp1-/-;hTDP1 cells with camptothecin (screen for TDP1 inhibitors); chicken DT40 Tdp1-/-;hTDP1 cells + 20 nM CPT, ATP luminescence, 48 h; Potency, µM (highest dose often 46.2 µM), without a hit: at the highest dose activity change, negative = growth inhibition, usual class: inhibitors; hit rate 12% among 420,000; further: potency means the concentration at half of the fitted maximal effect; on the % scale 0 is the no-effect control and ±100 the full control effect; nearly all actives have a fitted effect of over 55% in size
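Cell growth measured by CellTiter-Glo luminescence after a minimum 48 h, 37 C compound exposure with 20 nM CPT in Tdp1-knockout DT40 cells stably expressing hTDP1, seeded 400/well; qHTS titration format.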
D3 antag: antagonists of human D3 dopamine receptor. hit rate 2.5% among 360,000. max response, negative = inhibition, %. AID 652054. P35462. D3R cells, DiscoveRx beta-arrestin luminescence, antagonist mode; hits give low values; in the data active means max response below about -50%; inconclusive means no clear call, values can overlap the other calls; further: on the % scale 0 is the no-effect control and ±100 the full control effect
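Cells plated overnight at 1500 cells/well, then exposed to library compounds with dopamine controls for 90 minutes at 37 degrees C. DiscoveRx reagent added for 30–60 minutes at room temperature; luminescence read, quantitative HTS format.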
Active calls of the source: *; ? = inconclusive; . = not tested or not shown; [ ] = dose if it differs, or a comment. Compounds with a hit are over-represented: about 21% of the library has one in this group of screens. Unless noted, the call rests on the fitted dose curve; in most records, active means well fitted inhibition curve with a large enough effect; inconclusive means small, poorly fitted or top-dose-only effect; inactive means flat fitted curve, though single readings scatter.

SMILES | IL-1B inflam inh | ClpP mod | D3 ag | DT40 TDP1 no CPT | TDP1 cell CPT | D3 antag
CCOC(=O)c1c(C)oc2ccc(OCC(=O)C(C)(C)C)cc12 | 0.9 | -1.4% | 0.9 | ? | 5.4% | 76.0
CCCC(=O)N1c2nc(C(C)C)nn2C2(CCCCC2)[C@@H]2CCCC[C@@H]21 | . | -2.5% | -3.7 | 9.2µM* | 10.3µM* | .
CC1CCc2nc(NC(=O)CN3CCOCC3)sc2C1 (stereo not given) | 13.0 | -0.5% | -1.0 | -20.0% | 1.9% | -7.0
COc1ccccc1Nc1nnc(SCC2CCCCO2)s1 (stereo not given) | -15.6 | . | -1.1 | ? | 6.51µM* | -3.6
CCOC(=O)C(CC)Sc1nnc(COc2ccc(C)cc2)n1-c1ccccc1 (stereo not given) | 0.5 | 1.0% | 1.2 | ? | 20.6µM* | 5.8
O=C(Nc1nnc(-c2ccc3c(c2)CCCC3)o1)C1CCCCC1 | -1.8 | -8.1% | -1.1 | ? | 14.6µM* | 1.4
COCCn1c(=S)[nH]c2cc(C(=O)N3CCN(c4cccc(Cl)c4)CC3)ccc2c1=O | -16.0 | -4.0% | -7.9 | 4.11µM* | 20.6µM* | -7.5
COc1ccc(OC)c(CNc2nc3ccccc3n2CCN2CCCCC2)c1 | -16.6 | -1.5% | -46.0 | ? | ? | ?
N/C(=N\OC(=O)c1ccccc1F)c1cccc([N+](=O)[O-])c1 | 6.0 | -1.5% | 1.0 | 10.5% | -0.7% | 5.9
Cc1nn(-c2ccccc2)nc1-c1nnc(-c2ccc(C(F)(F)F)cc2)o1 | 11.7 | -0.1% | 0.1 | -7.4% | 28.0% | 4.8
O=C(Nc1ccc(C(F)(F)F)cc1)C1CCCN(c2cnccn2)C1 (stereo not given) | . | ? | 2.6 | ? | ? | .
COC(=O)C1C(=O)c2c([nH]c(C(=O)OCC3CCCO3)c2C)CC1C (stereo not given) | -11.4 | -2.0% | -2.5 | -29.5% | 16.4µM* | 0.0
O=C(O)C1=CC[C@@H](c2ccc(Cl)cc2)N(S(=O)(=O)c2ccc(Cl)cc2)[C@H]1c1cccc(Cl)c1 | 37.1 | -1.6% | -22.5 | -8.3% | -23.0% | -27.7
CCc1ccc(-c2cc(C(=O)NCc3ccccn3)c3ccccc3n2)cc1 | ? | 14.1µM* | 5.5 | ? | ? | 11.1
COc1ccccc1N(CC(=O)NC1CCCC1)S(=O)(=O)c1cccc(C(F)(F)F)c1 | 4.1 | 0.1% | 2.6 | -8.0% | ? | -7.9
C[C@@H]1CN([C@@H](C)CO)C(=O)CCCn2nncc2CO[C@H]1CN(C)C | 25.2 | 0.8% | 0.1 | -7.3% | 5.1% | -1.9
CCOC(=O)C1=C(CC)OC(N)=C(C#N)C1c1cccs1 (stereo not given) | -12.2 | -5.8% | 1.2 | -20.1% | -27.3% | 8.2
Cc1ccc(C(=O)Nc2ccc(-c3cn4cccnc4n3)cc2)cc1C | . | 4.4% | 4.5 | ? | ? | .
CC(C)c1ccc(OCC(O)CNC(C)c2ccccc2)cc1 (stereo not given) | -85.5* | 1.0% | -2.7 | 16.4µM* | 16.4µM* | 13.8
Cc1snc(S(=O)(=O)/C(C#N)=N/Nc2ccc(C(F)(F)F)cc2)c1C#N | 3.3 | 0.4% | -1.8 | -26.6% | -14.9% | -91.2*
Cc1ccc2c(c1)N(CCC(=O)NCCCN1CCCC1)C(=O)C(C)O2 (stereo not given) | -19.2 | . | -8.2 | 0.7% | -0.8% | 4.6
Cc1ccccc1Nc1c(-c2ccccn2)nc2c(C)cccn12 | -12.2 | . | -6.1 | ? | ? | -1.8
COc1ccc(NC(=O)C(=O)NCC2CCCN2S(=O)(=O)c2cccs2)cc1 (stereo not given) | -6.2 | 2.1% | -1.5 | 2.06µM* | 2.31µM* | 11.5
O=[N+]([O-])c1ccc(O)c(-c2nc(-c3ccccc3)c(-c3cccs3)[nH]2)c1 | -3.6 | -1.7% | -4.4 | 18.4µM* | 20.6µM* | -11.1
CCc1cc(-c2[nH]ncc2-c2ccc3c(c2)OCO3)c(O)cc1O | -89.1* | ? | -2.7 | 11.2µM* | 18.4µM* | -29.5
SMILES | IL-1B inflam inh | ClpP mod | D3 ag | DT40 TDP1 no CPT | TDP1 cell CPT | D3 antag
Cc1ccc(S(=O)(=O)NNc2ccccc2)cc1 | 14.0 | -0.7% | 4.1 | -1.0% | -20.7% | -13.2
CC1=C(C(=O)N(C)C)CC(CC(=O)NCCc2ccccn2)C(=O)N1Cc1ccccc1 (stereo not given) | -9.8 | -0.4% | -1.9 | 2.7% | -5.4% | -18.0
CCCc1cc(=O)n2nc(N3CCC(C(=O)N4CCN(c5cccc(OC)c5)CC4)CC3)sc2n1 | ? | -0.8% | 2.9 | 5.8µM* | 11.6µM* | 0.5
COc1ccc(C(=O)Nc2ccnn2C2CCN(C(=O)c3cccnc3)CC2)cc1 | -6.0 | -3.3% | 0.7 | -28.4% | -15.3% | -4.7
CC(C)Oc1ccc(CNC(=O)C2CCN(C(=O)N3CCOc4ccccc43)CC2)cc1 | 17.3 | -2.3% | -1.0 | ? | ? | 3.0
COc1ccc(CNC(=S)N/N=C(\C)c2ccc(OC)cc2)cc1 | 31.1 | . | 3.4 | 5.17µM* | 11.6µM* | 2.3
O=C(NNC(=O)c1ccc2ccccc2c1O)c1ccccc1Cl | 7.3 | 1.0% | 8.2 | 13µM* | ? | 35.6
Cn1nnnc1SCC(=O)Nc1cc(C(C)(C)C)nn1-c1ccccc1 | ? | -0.3% | -1.8 | -33.4% | 2.9% | 33.2
CC1CN(c2nc3ccccn3c(=O)c2/C=C(\C#N)C(N)=O)CC(C)O1 (stereo not given) | -65.2* | . | -0.5 | -2.7% | -1.8% | -0.2
COc1cccc(Cn2c(-c3nonc3NC(C)=O)nc3ccccc32)c1 | . | -18.9% | 10.3 | 13µM* | 13µM* | .
CCOc1ccccc1C(=O)NCC(=O)OCC(=O)N1CCCC1 | 9.8 | -5.6% | -3.3 | 7.2% | 1.0% | -5.5
C=CCN(c1ccccc1)S(=O)(=O)c1cccc(C(=O)N2CCCC2)c1 | 7.2 | 1.1% | -3.9 | 18.4µM* | 16.4µM* | 8.6
COc1ccc(C2(c3ccc(OC)cc3)NC(=O)N(Cn3nnc4ccccc4c3=O)C2=O)cc1 | -9.5 | 1.5% | -0.3 | ? | 20.6µM* | 0.5
C=CCOC(=O)C1=C(C)OC(N)=C(C#N)C1c1ccc2c(c1)OCO2 (stereo not given) | 17.9 | -3.9% | 2.9 | 16.4µM* | 25.9µM* | -3.2
CC(=O)c1ccc(O)c(CSc2nncn2C)c1 | 1.7 | -0.3% | 1.2 | 19.2% | -13.6% | 7.8
CN(CC(=O)Nc1ccc(F)cc1)C(=O)Cn1cnc2ccc(Cl)cc2c1=O | 32.3 | -1.6% | -4.0 | -12.3% | -22.6% | -12.3
Cc1sc2nc(CSCC(=O)NC(C)(C)C)[nH]c(=O)c2c1C | 23.8 | -6.8% | 0.0 | -10.6% | -22.9% | 17.7
